# Compounds with a hit are over-represented: about 9.3% of the library has one in this group of screens.
# FLuc counter: counter-screen for miR-21 project: firefly luciferase inhibitors or activators | P08659 | purified FLuc, Km substrates, luminescence inhibition | Potency, µM (highest dose often 57.5 µM), for inactives: top-dose activity change, negative = inhibition, usual class: inhibitors | 360,000 tested, 6.9% active;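 note: plate controls were vehicle for no effect and reference inhibitor for full effect; nearly all actives have a fitted effect of over 55% in size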
# Target sequence (P08659 whole entry, looked up): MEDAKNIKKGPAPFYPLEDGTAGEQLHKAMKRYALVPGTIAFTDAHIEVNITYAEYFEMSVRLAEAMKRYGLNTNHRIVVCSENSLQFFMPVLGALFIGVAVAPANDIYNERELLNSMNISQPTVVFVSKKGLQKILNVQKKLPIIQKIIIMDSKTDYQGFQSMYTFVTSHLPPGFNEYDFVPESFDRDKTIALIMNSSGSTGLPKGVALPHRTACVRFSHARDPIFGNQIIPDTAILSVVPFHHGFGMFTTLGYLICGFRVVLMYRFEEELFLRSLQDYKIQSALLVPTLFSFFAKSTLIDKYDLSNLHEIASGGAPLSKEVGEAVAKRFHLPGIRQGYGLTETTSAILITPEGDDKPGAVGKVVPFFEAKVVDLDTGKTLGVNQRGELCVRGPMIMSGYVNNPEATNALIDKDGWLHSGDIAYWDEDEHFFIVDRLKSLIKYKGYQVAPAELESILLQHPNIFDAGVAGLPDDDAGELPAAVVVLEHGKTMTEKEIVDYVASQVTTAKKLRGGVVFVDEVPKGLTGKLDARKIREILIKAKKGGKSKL
#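 Purified P. pyralis luciferase, 10 nM final, with Km-level 10 uM D-luciferin and 10 uM ATP in 50 mM Tris acetate pH 7.5, 10 mM Mg acetate, 0.01% Tween-20, 0.05% BSA; 6-point qHTS titration about 60 µM downward; luminescence read.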
# ELG1 repair inh: inhibitors of ELG1-dependent DNA repair in HEK293T cells. 330,000 tested, 2.3% active. HEK293T ELG1-luciferase reporter, luminescence, 16 h; DNA damage induced by 5-fluorouridine. Potency, µM (highest dose often 46.1 µM), for inactives: top-dose activity change, negative = inhibition, most hits filed as inhibitors; note: % is set by controls: 0 for no effect and ±100 for the full control effect; nearly all actives have a fitted effect of over 55% in size
#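 In this reporter screen, reduction of luminescence relative to DMSO vehicle indicated activity. Compounds and 5-fluorouridine were added together to 2,000 cells per well, incubated for 16 hr at 37 °C, then developed with ONE-Glo.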
# NPC1 prom act: NPC1 promoter activation; AID 485313; Potency, µM (doses to about 9.22 µM), inactives show at the top dose activation, actives largely listed as activators; 320,000 tested, 2.4% active; Huh7 NPC1 promoter luciferase reporter, 24 h; note: % of control where 0% means no effect; nearly all actives have a fitted effect of over 60% in size
#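 Readout is luciferase luminescence, reflecting NPC1 promoter activation in stably transfected Huh7 cells after 24 h compound exposure at 37 °C in reduced-serum medium with 10% FBS.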
# SMN2 splice enh: increases expression of the SMN2 splice variant; HEK293 SMN2-luciferase splicing reporter, luminescence, 30-36 h; Potency, µM (highest dose often 46.1 µM), inactives show top-dose activity change, positive = activation, most hits filed as activators; 210,000 tested, 2.8% active; note: % of control where 0% means no effect; nearly all actives have a fitted effect of over 55% in size
#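 HEK293 cells carry an SMN2 […]–luciferase reporter in which exon 7 inclusion puts luciferase in frame. Cells were plated 10-12 h before compound addition, then incubated 30-36 h at 37C. ONE-Glo luminescence was read; sodium butyrate at 4.5 mM final served as control.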
# Rab9 prom act: Rab9 promoter activation | Huh7 Rab9 promoter-luciferase reporter, luminescence, 24 h | Potency, µM (highest dose often 9.22 µM), inactives show at the top dose activation, negative = inhibition, most hits filed as activators | 320,000 tested, 2.8% active | AID 485297; note: % of control where 0% means no effect; nearly all actives have a fitted effect of over 60% in size
#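 Cells were plated at 1500 per well in reduced-serum medium with 10% FBS and left 2 h. Compound in DMSO was then added for 24 h at 37 °C. Reporter signal was read by luminescence after 10 min with luciferase detection reagent.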
# ELG1 genotoxic: genotoxicity induction in ELG1-luciferase HEK293T cells; HEK293T ELG1-luciferase reporter, luminescence, 16 h; Potency, µM (highest dose often 46 µM), inactives show at the top dose activity change, positive = activation, actives largely listed as activators; 330,000 tested, 1.3% active; note: % of control where 0% means no effect; nearly all actives have a fitted effect of over 60% in size
#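 ELG1-luciferase HEK293T cells, 2,000/well; compound pinned in; 16 hr, 37 °C, 5% CO2; ONE-Glo, 30 min RT; luminescence on CCD imager.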
# * = called active by the depositor; ? = inconclusive; . = not tested or not shown; [ ] = another dose, or the depositor's remark. Calls come from the whole dose curve; as a rule, active = well fitted curve in the direction sought with a large enough effect; inconclusive = small, poorly fitted or top-dose-only effect, or another doubt; inactive = no such curve, though single readings can be large; an effect the other way counts as inactive or inconclusive. Potency is the fitted concentration of half-maximal effect.
SMILES,FLuc counter,ELG1 repair inh,NPC1 prom act,SMN2 splice enh,Rab9 prom act,ELG1 genotoxic
Clc1ccccc1-c1nnc(COc2ccccc2)o1,21µM*,.,.,13µM*,.,.
COC(=O)CNC(=S)NC(=O)c1ccc(C(C)(C)C)cc1,13µM*,11%,-1%,2%,-2%,5%
N/C(Cc1cccs1)=N\OC(=O)COc1ccc(Cl)cc1Cl,15µM*,?,28%,41%,23%,16µM*
O=c1ccc(Oc2nc(N3CCOCC3)nc(N3CCOCC3)n2)nn1-c1ccccc1,7%,13µM*,6%,-13%,-1%,10%
CCOC(=O)c1cc(S(=O)(=O)N(C)Cc2ccccc2)cn1C,-3%,3%,-3%,.,-6%,-3%
CNC(=O)C(=O)Nc1nc(C23CC4CC(CC(C4)C2)C3)cs1,-19%,?,?,.,3.2µM*,13%
CN(c1ccccc1)S(=O)(=O)c1cccc(NC(=O)c2cc3ccccc3oc2=O)c1,?,?,?,.,29%,?
CN(CC1CCCO1)S(=O)(=O)c1ccc(C(=O)Nc2ccc3c(c2)OCO3)cc1 (stereo unspecified),-7%,12µM*,-3%,-28%,-9%,-4%
O=C(Nc1ccc(OC(F)(F)F)cc1)c1n[nH]c(Cn2cncn2)n1,12µM*,2%,-2%,3%,0%,2%
Cn1ccsc1=NC(=O)c1cccc(OC(F)F)c1,15µM*,?,3.5µM*,.,?,?
CCCCc1ccc(NC(=S)N2CCCC(C)C2)cc1 (stereo unspecified),13µM*,?,8%,14%,16%,11%
CC1=NC(=O)C(N=Nc2cccc(O)c2)N1c1ccccc1 (stereo unspecified),6.7µM*,?,-6%,-11%,7%,15µM*
COC(=O)Nc1ccc(SCC(=O)c2ccc(Cl)cc2)cc1,-1%,7%,0%,-2%,-4%,1%
Cc1cccc(-c2nc3nc(C)cc(NC(C)c4ccccc4)n3n2)c1 (stereo unspecified),17µM*,.,.,.,.,.
O=C(O)c1cc(-c2ccc(/C=N/N3C(=O)C4C5C=CC(C6CC56)C4C3=O)o2)ccc1Cl (stereo unspecified),?,?,0%,10%,-5%,3%
COc1ccc(OCC(=O)Nc2ccc(OC)c(S(=O)(=O)N3CCCCC3)c2)cc1,?,?,-9%,.,-9%,-5%
CCC(NC(=O)C(C)NC)C(=O)N1CCCC1C(=O)NC1CCCc2ccccc21 (stereo unspecified),-2%,23%,1%,.,-2%,15%
Cc1ccc(Cl)cc1-n1nnc(-c2nsc(NC(=O)c3ccccc3Cl)n2)c1C,12µM*,.,.,-25%,.,.
Cc1ccccc1C(=O)OCC(=O)Nc1cccc(S(=O)(=O)NC2=NCCC2)c1,.,4%,.,.,.,-1%
Cc1cc2nc(CO)[nH]c2cc1C,-10%,22%,-1%,.,-4%,5%
C=C[C@](C)(O)CCC=C(C)C,.,.,.,-9%,.,.
O=C(CS(=O)(=O)c1nc(-c2ccc(Cl)cc2)cn1-c1ccccc1)Nc1ccc(F)cc1F,21µM*,.,.,14µM*,.,.
COc1ccccc1NC(=O)COc1ccc2c(c1)OCO2,15µM*,?,?,.,-39%,?
Cc1ccc(Cn2c(Sc3ncccn3)nc3c2c(=O)[nH]c(=O)n3C)cc1,4%,?,1%,5%,-2%,-10%
COc1ccccc1CCNS(=O)(=O)CCNC(=O)c1ccccc1,4%,-9%,-5%,.,-1%,1%
SMILES,FLuc counter,ELG1 repair inh,NPC1 prom act,SMN2 splice enh,Rab9 prom act,ELG1 genotoxic
CCOc1ncccc1C(=O)OCC(=O)c1ccc(OC)c(OC)c1,-6%,4%,-3%,-7%,1%,4%
c1ccc(-c2nc(NCCCn3ccnc3)c3ccccc3n2)cc1,-2%,?,-5%,9%,0%,-10%
COc1ccc2cc(-c3nc4ccccc4n3C)c(=O)oc2c1,5.4µM*,?,2µM*,13µM*,1.3µM*,?
COc1ccc(OCc2cc(C(=O)N3CCN(CC4CC4)CC3)no2)c(Cl)c1,?,?,?,.,?,5%[9.26 µM]
CCCCN(C)CCCNC(=O)Cn1ncc2c3ccccc3n(Cc3cccc(Cl)c3)c2c1=O,-7%,.,.,6%,.,.
O=C(COC(=O)/C=C/c1ccc(C(F)(F)F)cc1)NCCC1=CCCCC1,-1%,2%,-4%,.,6%,1%
Cc1ccc(C)c(C(=O)N(Cc2nc(-c3ccc(Cl)cc3)no2)C(C)C)c1,0%,21µM*,1%,-28%,-7%,-8%
CN(C)c1ccc(-c2nc3ccccc3c(=O)[nH]2)cc1,0.6µM*,?,0.35µM*,.,0.25µM*,0.82µM*
Cc1cc(OC(=O)c2cc(Br)ccc2Cl)c([N+](=O)[O-])c(=O)[nH]1,4%,6%,-7%,.,0%,-1%
Cc1c(NC(=O)c2ccc(Br)s2)c(=O)n(-c2ccccc2)n1C,4%,14%,-3%,0%,-1%,0%
CN(C)/C=C(\C#N)C(=O)N/N=C/c1ccc(Cl)cc1,17µM*,16%,2.2µM*,30%,?,9%
CCN(CC)P(=O)(Nc1cccc(C(F)(F)F)c1)c1ccc(N(C)C)cc1NC(=O)c1ccco1 (stereo unspecified),-2%,21µM*,-15%,-22%,1%,-17%
CC(C)C(=O)N1CCN(c2ccccc2NC(=O)COc2ccccc2)CC1,0%,?,1%,.,-7%,-11%
CSc1ccc(Cc2ccc(Cl)cc2Cl)nn1,17µM*,?,28%,-11%,?,12%
O=C(NC1CCS(=O)(=O)C1)c1ccc(-c2ccc(Br)cc2)o1 (stereo unspecified),?,2%,5%,-32%,5%,5%
Cc1ccc(NC(=O)Nc2ccc3c(c2)nc(C)n3C)cc1C,2.7µM*,?,1.3µM*,.,0.63µM*,?
Cc1ccc(-c2cc(C(=O)NCCCn3ccnc3)c3ccccc3n2)s1,17µM*,-14%,1%,-45%,-1%,0%
Cc1ccc(C(=O)N2CCc3cc4c(cc3C2C)OCCCO4)cc1 (stereo unspecified),2%,-5%,2%,.,3%,-3%[9.26 µM]
CC(C)c1ccc(/C=C2\SC(=O)N(CC(=O)NC3CCS(=O)(=O)C3)C2=O)cc1 (stereo unspecified),1.1µM*,?,4µM*,.,?,9%
C=C(C(=O)c1ccccc1)C(C(=C)C(=O)c1ccccc1)c1ccc(OC)cc1,8%,16µM*,-31%,.,-40%,-10%
Cc1cc2ccccc2n1CCNC(=O)c1ccc(Br)cc1,?,.,.,-58%,.,.
O=C(Cn1c(=O)c2cccn2c2ccccc21)Nc1cc(F)ccc1F,0%,4%,3%,.,4%,2%
